In all, about 340,000 compounds went through this assay and about 1,000 (0.29%) were called active. Rule as the data show it: inconclusive = inhibition above about 29% without an active follow-up result; inactive = below that. Not all results are given here. Entries with a potency or affinity are not part of this list.
Target: Genome polyprotein (Dengue virus type 2 (strain 16681-PDK53)) (UniProt P29991)
Assay: flavivirus cap methylation enzyme inhibition – biochemical, confirmation dose response, primary screen (AID 588689)
Settings: Dengue-2 NS5 methyltransferase capping enzyme assay, at 25 µM, stronger effect = higher value

Compound	inhibition	inhibition (measured here: pilot screen replicate inhibition) [%]
O=S(=O)(/N=C(\Nc1ccc(F)cc1)C(F)(F)F)c1ccccc1	3.78% (inactive)	–
COc1ccc(C(=O)C(C)Oc2cccc(NC(=O)c3cccc([N+](=O)[O-])c3)c2)cc1 (stereo not drawn)	3.25% (inactive)	–
Cc1ccccc1N=Nc1ccc(O)c2ncccc12	-2.17% (inactive)	–
NS(=O)(=O)c1ccc(N=Nc2ccc(O)c3ncccc23)cc1	13.7% (inactive)	–
CCN(CC)c1nc2ccccc2n(Cc2cccc(OC)c2)c1=O	-2.37% (inactive)	–
Cc1ccc(S(=O)(=O)N2CCC[C@H]2C(=O)OCC(=O)c2ccc3c(c2)NC(=O)CO3)cc1	-4.71% (inactive)	–
CC(=O)Nc1ccccc1NC(=O)COc1cccc2ccccc12	-2.63% (inactive)	–
O=C(Cc1cccc2ccccc12)Nc1cc(Cl)ccc1C(=O)O	-1.36% (inactive)	–
O=C(COc1ccccc1C(=O)O)Nc1cccc2ccccc12	1.47% (inactive)	–
O=C(COc1ccccc1[N+](=O)[O-])Nc1cc(Cl)ccc1C(=O)O	0% (inactive)	–
COc1cc(C(C(=O)NC2CCCC2)N(CCO)C(=O)Cn2nnc(-c3ccc(C)o3)n2)ccc1O (stereo not drawn)	0.83% (inactive)	–
COc1ccc(CCNC(=O)CN(c2cc(OC)ccc2OC)S(=O)(=O)c2ccccc2)cc1	-15.3% (inactive)	–
N#CC1(c2ccccc2)CCC(=NNS(=O)(=O)c2ccccc2)CC1 (stereo not drawn)	-6.67% (inactive)	–
CCn1c(SCC(=O)NC2CCCCC2)nnc1-c1cccs1	-2.08% (inactive)	–
CCCc1[nH][nH]c(=O)c1C(c1ccc(Cl)cc1)C(C#N)C#N (stereo not drawn)	-8.33% (inactive)	–
Cc1[nH]n(-c2ccccc2)c(=O)c1C(C[N+](=O)[O-])c1ccc(Br)cc1 (stereo not drawn)	12.4% (inactive)	–
Cc1[nH]n(-c2ccccc2)c(=O)c1-c1ccc(Cl)cc1	-1.62% (inactive)	–
CCCc1[nH][nH]c(=O)c1C(c1ccc(Br)cc1)C(C#N)C#N (stereo not drawn)	-1.4% (inactive)	–
COc1ccc(C(c2c(C)[nH]n(C(N)=S)c2=O)C(C#N)C#N)cc1 (stereo not drawn)	28% (inactive)	–
Cc1[nH]n(-c2ccccc2)c(=O)c1C(C[N+](=O)[O-])c1ccc(Cl)cc1 (stereo not drawn)	4.51% (inactive)	–
Cc1[nH]oc(=O)c1N=Nc1ccc2[nH]c(=O)[nH]c2c1	-0.78% (inactive)	–
Cc1c(NC(=O)Nc2cccc(Cl)c2Cl)c(=O)n(-c2ccccc2)n1C	3.9% (inactive)	–
C/C(N)=C(/C#N)C(=O)COC(=O)[C@@H](NC(=O)c1ccccc1Cl)C(C)C	-7.12% (inactive)	–

Compound	inhibition	inhibition (measured here: pilot screen replicate inhibition) [%]
CCCCc1nnc(SCC(=O)Nc2nccs2)n1CC	-0.32% (inactive)	–
CC1CCCN(S(=O)(=O)c2ccc3[nH]c(=O)cc(C(=O)NCCCN4CCCCCC4)c3c2)C1 (stereo not drawn)	-5.49% (inactive)	–
COC1=C(N)C(=O)c2nc(C)ccc2C1=O	12.3% (inactive)	–
O=C1c2cccnc2-c2ncccc21	5.95% (inactive)	–
NC1=C(Br)C(=O)c2ncccc2C1=O	20.2% (inactive)	–
Cc1cccc(N2C(=O)c3ccc(Br)cc3C2=O)n1	-2.38% (inactive)	–
O=C(OCC(=O)N1CCOCC1)c1ccc[nH]c1=O	-3.24% (inactive)	–
CCN(Cc1ccccc1)C(=O)CCNS(=O)(=O)c1cc(Br)cnc1N	2.62% (inactive)	–
CC1CCN(c2nc3ccc(C(=O)N4CCN(Cc5ccc6c(c5)OCO6)CC4)cc3s2)CC1	-4.17% (inactive)	–
COc1ccc2nc(N3CCC(C)CC3)c(C#N)cc2c1	14.4% (inactive)	–
COc1ccc2nc(N3CCCC3)c(C#N)cc2c1	12.8% (inactive)	–
CC(=O)Nc1ccc(NC(=O)C(C)OC(=O)CCC2CCCCC2)cc1 (stereo not drawn)	0.32% (inactive)	–
CCN(C(=O)COC(=O)/C=C/c1ccc(Cl)c(Cl)c1)c1c(N)n(Cc2ccccc2)c(=O)[nH]c1=O	2.22% (inactive)	–
COc1ccccc1OCCCCNC(C)(C)C	-1.39% (inactive)	–
O=C(Nc1ccc(S(=O)(=O)Nc2ncccn2)cc1)c1ccc(Br)o1	-3.89% (inactive)	–
CC1(C)Cc2c(C#N)c(N)sc(=S)c2CO1	4.14% (inactive)	–
N#Cc1c(N)sc2c1CCCCCC2	-3.42% (inactive)	–
COc1cc2c(cc1OC)C(c1ccccc1F)NCC2 (stereo not drawn)	-3.4% (inactive)	–
O=C(CN1CCC(NC(=O)c2ccccc2Cl)CC1)NCc1ccccc1	-1.62% (inactive)	–
COc1ccc(CNC(=O)C(C)N2CCN(S(=O)(=O)c3ccccc3F)CC2)cc1 (stereo not drawn)	-2.2% (inactive)	–
COc1cc(/C=C2/C(=O)ON=C2c2ccccc2)ccc1O	-8.45% (inactive)	–
CCOc1cc(/C=C2/C(=O)ON=C2C)ccc1OCc1ccc(F)cc1	24.8% (inactive)	–
C=CCOc1ccc(/C=C2/C(=O)ON=C2C)cc1OC	28.1% (inactive)	–

Compound	inhibition	inhibition (measured here: pilot screen replicate inhibition) [%]
CCOc1ccc(Cl)cc1/C=C1/C(=O)ON=C1C	20.2% (inactive)	–
CCOc1cc(/C=C2\C(=O)ON=C2C)ccc1OCc1ccccc1	-8.01% (inactive)	–
CCOc1cc(/C=C2/C(=O)ON=C2C)ccc1O	-24.5% (inactive)	–
CCCOc1ccc(/C=C2/C(=O)ON=C2C)cc1Cl	12.4% (inactive)	–
COc1ccc(/C=C2/C(=O)ON=C2c2ccccc2)cc1OC	-17.6% (inactive)	–
NC(=O)c1ccc(NC(=O)c2cccc(Oc3ccccc3)c2)cc1	-7.28% (inactive)	–
CCn1c(CC(=O)Nc2ccccc2)nnc1SCc1nc2ccccc2c(=O)[nH]1	-0.79% (inactive)	–
Nc1ncnc2c1ncn2[C@@H]1O[C@H](CNC(=O)[C@H](N)Cc2cscn2)[C@@H](O)[C@H]1O	-4.56% (inactive)	–
NC(=O)c1cc([N+](=O)[O-])ccc1NCc1cccc(N)c1	-0.8% (inactive)	–
COC(=O)Cn1c(=NC(=O)c2ccc(Cl)s2)sc2cc(C)ccc21	4.02% (inactive)	–
O=C(NC(=S)NCc1ccccc1)c1ccccc1[N+](=O)[O-]	-9.35% (inactive)	–
O=C(NCCc1ccccc1)C(=O)Nc1ccc2c(c1)OCCO2	-12.2% (inactive)	–
O=C(c1ccc(Cl)c(Cl)c1)N1CCN(c2ccccn2)CC1	-2.38% (inactive)	–
COCCN(C(=O)CSc1nnc(-c2ccccc2F)n1N)c1c(N)n(Cc2ccccc2)c(=O)[nH]c1=O	11.2% (inactive)	–
CCOc1ccc(OCCCC(=O)NCCOc2ccccc2OC)cc1	-5.46% (inactive)	–
Cc1cccc(OCC(=O)NC(=S)Nc2ccc(S(=O)(=O)NC3CCCCC3)cc2)c1	0% (inactive)	–
CC(C)(C)C(=O)CSc1nc2c(c(-c3cccs3)c1C#N)CCC2	-8.9% (inactive)	–
CN1CCc2nc(SC(C(=O)O)c3ccccc3)c(C#N)c(-c3cccs3)c2C1 (stereo not drawn)	23.2% (inactive)	–
Cc1ccc(CNC(=O)CCS(=O)(=O)c2ccc(Br)cc2)cc1	-2.71% (inactive)	–
Cc1nc2ccccc2c(=O)n1NC(=O)c1ccc(C(C)(C)C)cc1	-7.84% (inactive)	–
O=C(O)CC(NC(=O)C12CC3CC(CC(C3)C1)C2)c1cccc([N+](=O)[O-])c1 (stereo not drawn)	4.1% (inactive)	–
CCN=C1S/C(=C\c2ccc(-c3cccc(C(=O)O)c3)o2)C(=O)N1CC	0.91% (inactive)	–
O=C(O)c1cccc(-c2ccc(/C=C3/SC(=Nc4ccccc4)N(Cc4cccnc4)C3=O)o2)c1	3.26% (inactive)	–

Compound	inhibition	inhibition (measured here: pilot screen replicate inhibition) [%]
COc1ccc(C(=O)CN2C(=O)NC3(CCCc4ccccc43)C2=O)cc1 (stereo not drawn)	-6.6% (inactive)	–
O=C(O)Cn1c(CC(=O)N2CCCC2)nc2ccccc21	2.7% (inactive)	–
O=[N+]([O-])c1ccccc1-c1ccc(/C=N/n2cnnc2)o1	1.62% (inactive)	–
CCOC(=O)c1cc(-c2ccc(/C=C3/C(=O)NC(=O)C(C#N)=C3C)o2)ccc1Cl	44.5% (inactive)	–
N#C/C(=C\c1ccc(-c2ccccc2[N+](=O)[O-])o1)C(N)=O	-6.96% (inactive)	–
N#C/C(=C/c1ccc(-c2ccccc2[N+](=O)[O-])o1)C(N)=O	-17.5% (inactive)	–
CC1=C(C#N)C(=O)NC(=O)/C1=C\c1ccc(-c2ccc(C)cc2[N+](=O)[O-])o1	23.7% (inactive)	–
O=C(O)/C(=C\c1ccc(-c2ccccc2[N+](=O)[O-])o1)c1ccccc1	25.4% (inactive)	–
CCN1C(=O)[C@H]2[C@@H](c3ccc(C)cc3)N3C(=O)N(c4cccc(Cl)c4)C(=O)[C@@]3(Cc3ccccc3)[C@H]2C1=O	0% (inactive)	–
NC(=O)CSc1oc(-c2ccc(F)cc2)nc1S(=O)(=O)c1ccccc1	-9.82% (inactive)	–
Cc1ccccc1NC(=O)C1CCC(=O)N1 (stereo not drawn)	-6.11% (inactive)	–
O=C(CNC(=O)c1cccc(S(=O)(=O)N2CCc3ccccc32)c1)Nc1ccccc1Br	2.25% (inactive)	–
CSc1ccc(/C=N/Nc2ccc(Cl)c(C(=O)O)c2)cc1	-1.45% (inactive)	–
O=C(O)c1cc(N/N=C/c2ccncc2)ccc1Cl	-3.81% (inactive)	–
COC(=O)C1SCC2C(=O)N(Cc3ccc(F)cc3)CC(=O)N21 (stereo not drawn)	-5.39% (inactive)	–
Cn1c(SCC(=O)Nc2ccc3nc(SCC(=O)N4CCCC4)sc3c2)nnc1-c1ccc(N)cc1	9.65% (inactive)	–
O=c1c2ccccc2nc(SCc2cc([N+](=O)[O-])cc3c2OCOC3)n1-c1ccccc1	-2.94% (inactive)	–
COc1ccc(OC)c(NC(=O)Nc2cccnc2)c1	1.62% (inactive)	–
Cc1cc(C)c(NC(=O)CN2C(=O)NC3(CCCCC3)C2=O)c(Cl)c1	-4.81% (inactive)	–
CCCn1nc(NS(=O)(=O)c2cccc3nonc23)c2cc3ccccc3nc21	0.45% (inactive)	–
CCCCn1nc(NS(=O)(=O)c2cccc3nonc23)c2cc3cccc(C)c3nc21	27.8% (inactive)	–
COc1ccc(S(=O)(=O)NCC2CCCN(C(=O)CSC)C2)cc1 (stereo not drawn)	-2.61% (inactive)	0.01
C=CCN(C(=O)Cc1cccs1)c1nc(-c2ccc(S(C)(=O)=O)cc2)cs1	-10.3% (inactive)	–
